Test results taken from PubChem BioAssay (Tox21).
Values joined by “and” are separate entries in the source; they are usually repeats but may differ in a detail not shown here. Equal entries are not always repeated. Inconclusive results are not listed. Entries that show only a call come without a potency. Some compounds were tested as several samples or in several runs, with calls that do not always agree. Active and inactive are the calls of the source. The call rests on the fitted dose curve; in most records, active means well fitted curve in the direction sought with a large enough effect in the repeat runs; inconclusive means weak or mixed curves; inactive means no such curve, though single readings can be large; an effect the other way counts as inactive or inconclusive.

Experiments:
[1] = qHTS RealTime-Glo MT Cell Viability Assay in HepG2 cells - 40 hour (AID 1224870); further: nearly all actives have a fitted effect of over 50% in size
Procedure, shortened: (§1)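 HepG2 cells mixed with RealTime-Glo MT reagents (NanoLuc plus cell-permeant prosubstrate) were seeded at 600 cells/well, incubated 5 h at 37 C/5% CO2, then pinned with compounds in DMSO; nonlytic luminescence tracked viability during 40 h treatment.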

[2] = A CellTox Green Cytotoxicity Assay to monitor cytotoxicity in HEK293 cells - 40 hour (AID 1224871); further: nearly all actives have a fitted effect of over 45% in size; further: potency means the concentration at half of the fitted maximal effect
Procedure, shortened: (§2)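 Real-time, in one plate: 600 HEK293 cells/well with dead-cell DNA dye, pinned compound after 5 h, 37 C incubation over 40 h; viable cells give no appreciable fluorescence.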

[3] = qHTS RealTime-Glo MT Cell Viability Assay in HEK293 cells - 16 hour (AID 1224872); further: nearly all actives have a fitted effect of over 50% in size; further: potency means the concentration at half of the fitted maximal effect
Procedure, shortened: (§3)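 Quantitative high-throughput screen of the Tox21 10K library in HEK293: cells and RealTime-Glo reagents plated together, compound added at 5 h, luminescence monitored through 40 h at 37 C.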

[4] = qHTS RealTime-Glo MT Cell Viability Assay in HepG2 cells - 8 hour (AID 1224873); further: nearly all actives have a fitted effect of over 55% in size
Procedure, shortened: as §1

[5] = qHTS RealTime-Glo MT Cell Viability Assay in HEK293 cells - 40 hour (AID 1224874); details: RealTime-Glo luminescence; max response: stronger effect = lower value; further: nearly all actives have a fitted effect of over 50% in size; further: potency means the concentration at half of the fitted maximal effect
Procedure, shortened: (§4)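 Kinetic, non-lysing viability readout. Seed HEK293 (600/well) with reagent, incubate 5 h at 37 C/5% CO2, pin 23 nL compound in DMSO, incubate at 37 C, read luminescence at 0, 8, 16, 24, 32, 40 h.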

[6] = A CellTox Green Cytotoxicity Assay to monitor cytotoxicity in HEK293 cells - 24 hour (AID 1224875); further: series mostly up to about 77 µM; nearly all actives have a fitted effect of over 45% in size
Procedure, shortened: as §2

[7] = A CellTox Green Cytotoxicity Assay to monitor cytotoxicity in HepG2 cells - 16 hour (AID 1224876); further: nearly all actives have a fitted effect of over 45% in size; further: potency means the concentration at half of the fitted maximal effect
Procedure, shortened: (§5)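 Cytotoxicity was tracked as dead-cell DNA fluorescence in HepG2 cells treated with test compounds at 37 C; each time-point value comes from one kinetic series spanning 0, 8, 16, 24, 32 and 40 h.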

[8] = qHTS RealTime-Glo MT Cell Viability Assay in HepG2 cells - 32 hour (AID 1224877); further: nearly all actives have a fitted effect of over 55% in size
Procedure, shortened: (§6)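 Compound treatment began 5 h after plating HepG2 cells (600/well) with NanoLuc luciferase and prosubstrate. Plates stayed at 37 C for 40 h; luminescence was captured at six time points, 0 h through 40 h.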

[9] = A CellTox Green Cytotoxicity Assay to monitor cytotoxicity in HepG2 cells - 24 hour (AID 1224878); further: nearly all actives have a fitted effect of over 45% in size; further: potency means the concentration at half of the fitted maximal effect
Procedure, shortened: as §5

[10] = A CellTox Green Cytotoxicity Assay to monitor cytotoxicity in HepG2 cells - 40 hour (AID 1224879); further: nearly all actives have a fitted effect of over 40% in size; further: potency means the concentration at half of the fitted maximal effect
Procedure, shortened: as §5

[11] = qHTS RealTime-Glo MT Cell Viability Assay in HEK293 cells - 0 hour (AID 1224880)
Procedure, shortened: as §4

[12] = A CellTox Green Cytotoxicity Assay to monitor cytotoxicity in HEK293 cells - 32 hour (AID 1224881); further: nearly all actives have a fitted effect of over 40% in size; further: potency means the concentration at half of the fitted maximal effect
Procedure, shortened: as §2

[13] = A CellTox Green Cytotoxicity Assay to monitor cytotoxicity in HepG2 cells - 0 hour (AID 1224882); further: nearly all actives have a fitted effect of over 35% in size; further: potency means the concentration at half of the fitted maximal effect
Procedure, shortened: as §5

[14] = A CellTox Green Cytotoxicity Assay to monitor cytotoxicity in HepG2 cells - 32 hour (AID 1224883); further: nearly all actives have a fitted effect of over 50% in size
Procedure, shortened: as §5

[15] = A CellTox Green Cytotoxicity Assay to monitor cytotoxicity in HEK293 cells - 8 hour (AID 1224884); further: nearly all actives have a fitted effect of over 35% in size; further: potency means the concentration at half of the fitted maximal effect
Procedure, shortened: as §2

[16] = qHTS RealTime-Glo MT Cell Viability Assay in HepG2 cells - 16 hour (AID 1224885); further: nearly all actives have a fitted effect of over 50% in size
Procedure, shortened: as §6

[17] = qHTS RealTime-Glo MT Cell Viability Assay in HEK293 cells - 8 hour (AID 1224887)
Procedure, shortened: as §4

[18] = A CellTox Green Cytotoxicity Assay to monitor cytotoxicity in HEK293 cells - 16 hour (AID 1224888); further: nearly all actives have a fitted effect of over 35% in size
Procedure, shortened: as §2

[19] = qHTS RealTime-Glo MT Cell Viability Assay in HepG2 cells - 0 hour (AID 1224889); further: nearly all actives have a fitted effect of over 50% in size
Procedure, shortened: as §6

[20] = qHTS RealTime-Glo MT Cell Viability Assay in HEK293 cells - 24 hour (AID 1224886)
Procedure, shortened: as §3

Compound: O=[N+]([O-])c1ccc(O)cc1
- outcome [1]: inactive
- Potency [2]: inactive
- Potency [3]: inactive
- outcome [4]: inactive
- max response [5]: -24.7% (inactive) and -8.36% (inactive) and 4.76% (inactive)
- Potency [6]: inactive
- Potency [7]: inactive
- outcome [8]: inactive
- Potency [9]: inactive
- Potency [10]: inactive
- Potency [11]: inactive
- Potency [12]: inactive
- Potency [13]: inactive
- Potency [14]: inactive
- Potency [15]: inactive
- Potency [16]: inactive
- Potency [17]: inactive
- Potency [18]: inactive
- Potency [19]: inactive

Compound: NCCNc1cccc2ccccc12
- outcome [1]: inactive
- Potency [2]: inactive
- Potency [3]: 54.9 µM (active) and 47.8 µM (active) and inactive
- outcome [4]: inactive
- Potency [5]: 54.9 µM (active) and 53.6 µM (active)
- max response [5]: 0.781% (inactive)
- Potency [7]: inactive
- outcome [8]: inactive
- Potency [9]: 53.6 µM (active) and inactive
- Potency [10]: 53.6 µM (active) and inactive
- Potency [12]: inactive
- Potency [13]: inactive
- Potency [15]: inactive
- Potency [16]: inactive
- Potency [17]: inactive
- Potency [18]: inactive
- Potency [19]: inactive

Compound: CCCCCCCC(=O)OCC(O)CO (stereo not given)
- outcome [1]: inactive
- Potency [2]: inactive
- Potency [3]: inactive
- outcome [4]: inactive
- max response [5]: 11.2% (inactive) and -0.735% (inactive)
- Potency [6]: inactive
- Potency [7]: inactive
- outcome [8]: inactive
- Potency [9]: inactive
- Potency [10]: inactive
- Potency [11]: inactive
- Potency [12]: inactive
- Potency [13]: inactive and 26.8 µM (active)
- Potency [14]: inactive
- Potency [15]: inactive
- Potency [16]: inactive
- Potency [17]: inactive
- Potency [19]: inactive

Compound: COCCOCCOC
- outcome [1]: inactive
- Potency [2]: inactive
- Potency [3]: inactive
- outcome [4]: inactive
- max response [5]: 13% (inactive) and 10.3% (inactive)
- Potency [6]: inactive
- Potency [7]: inactive
- outcome [8]: inactive
- Potency [9]: inactive
- Potency [10]: inactive
- Potency [11]: inactive
- Potency [12]: inactive
- Potency [13]: inactive
- Potency [14]: inactive
- Potency [15]: inactive
- Potency [16]: inactive
- Potency [20]: inactive
- Potency [17]: inactive
- Potency [18]: inactive
- Potency [19]: inactive

Compound: COc1cc(C=O)ccc1O
- outcome [1]: inactive
- Potency [2]: inactive
- Potency [3]: inactive
- outcome [4]: inactive
- max response [5]: 0.342% (inactive) and 3.21% (inactive) and 2.85% (inactive)
- Potency [6]: inactive
- Potency [7]: inactive
- outcome [8]: inactive
- Potency [9]: inactive
- Potency [10]: inactive
- Potency [12]: inactive
- Potency [13]: inactive
- Potency [15]: inactive
- Potency [16]: inactive
- Potency [20]: inactive
- Potency [17]: inactive
- Potency [18]: inactive
- Potency [19]: inactive

Compound: OC[C@@H](O)[C@@H](O)[C@H](O)[C@H](O)CO
- Potency [2]: inactive
- Potency [3]: inactive
- outcome [4]: inactive
- max response [5]: 5.62% (inactive) and 0.187% (inactive) and 10.1% (inactive)
- Potency [6]: inactive
- Potency [7]: inactive
- outcome [8]: inactive
- Potency [9]: inactive
- Potency [10]: inactive
- Potency [11]: inactive
- Potency [12]: inactive
- Potency [13]: inactive
- Potency [14]: inactive
- Potency [15]: inactive
- Potency [16]: inactive
- Potency [17]: inactive
- Potency [19]: inactive

Compound: CC(=O)CCC(C)C
- outcome [1]: inactive
- Potency [2]: inactive and 24.5 µM (active)
- Potency [3]: inactive
- outcome [4]: inactive
- max response [5]: -1.02% (inactive) and 1.57% (inactive)
- Potency [7]: inactive and 38.9 µM (active)
- outcome [8]: inactive
- Potency [9]: inactive and 38.9 µM (active)
- Potency [10]: inactive and 27.5 µM (active)
- Potency [12]: inactive and 34.7 µM (active)
- Potency [13]: inactive and 38.9 µM (active)
- Potency [15]: inactive and 38.9 µM (active)
- Potency [16]: inactive
- Potency [20]: inactive
- Potency [17]: inactive
- Potency [19]: inactive

Compound: O=c1cc[nH]c(=O)[nH]1
- Potency [2]: inactive
- Potency [3]: inactive
- outcome [4]: inactive
- max response [5]: -9.27% (inactive) and 1.51% (inactive)
- Potency [6]: inactive
- Potency [7]: inactive
- outcome [8]: inactive
- Potency [9]: inactive
- Potency [10]: inactive
- Potency [11]: inactive
- Potency [12]: inactive
- Potency [13]: inactive
- Potency [14]: inactive
- Potency [15]: inactive
- Potency [16]: inactive
- Potency [17]: inactive
- Potency [19]: inactive

Compound: C=C(C)C(N)=O
- outcome [1]: inactive
- Potency [2]: inactive
- Potency [3]: inactive
- outcome [4]: inactive
- max response [5]: 4.84% (inactive) and 13.1% (inactive)
- Potency [7]: inactive
- outcome [8]: inactive
- Potency [9]: inactive
- Potency [10]: inactive
- Potency [11]: inactive
- Potency [12]: inactive
- Potency [13]: inactive
- Potency [15]: inactive
- Potency [16]: inactive
- Potency [20]: inactive
- Potency [17]: inactive
- Potency [19]: inactive

Compound: NC(=O)N1c2ccccc2C=Cc2ccccc21
- Potency [2]: inactive
- Potency [3]: inactive
- outcome [4]: inactive
- Potency [5]: 34.5 µM (active)
- max response [5]: -19.3% (inactive) and 0.148% (inactive)
- Potency [6]: inactive
- Potency [7]: inactive
- outcome [8]: inactive
- Potency [9]: inactive
- Potency [10]: inactive
- Potency [11]: inactive
- Potency [12]: inactive
- Potency [13]: inactive
- Potency [14]: inactive
- Potency [15]: inactive
- Potency [16]: inactive
- Potency [20]: inactive
- Potency [17]: inactive
- Potency [18]: inactive
- Potency [19]: inactive

Compound: O=C1OC(c2ccc(O)cc2)(c2ccc(O)cc2)c2ccccc21
- Potency [2]: inactive
- Potency [3]: inactive
- outcome [4]: inactive
- max response [5]: -0.757% (inactive)
- Potency [6]: inactive
- Potency [7]: inactive
- outcome [8]: inactive
- Potency [9]: inactive
- Potency [10]: inactive
- Potency [11]: inactive
- Potency [12]: inactive
- Potency [13]: inactive
- Potency [14]: inactive
- Potency [15]: inactive
- Potency [16]: inactive
- Potency [20]: inactive
- Potency [17]: inactive
- Potency [18]: inactive
- Potency [19]: inactive

Compound: N[C@@H](Cc1c[nH]c2ccc(O)cc12)C(=O)O
- Potency [2]: inactive
- Potency [3]: inactive
- outcome [4]: inactive
- max response [5]: 3.87% (inactive) and 1.98% (inactive)
- Potency [6]: inactive
- Potency [7]: inactive
- outcome [8]: inactive
- Potency [9]: inactive
- Potency [10]: inactive
- Potency [11]: inactive
- Potency [12]: inactive
- Potency [13]: inactive
- Potency [15]: inactive
- Potency [16]: inactive
- Potency [20]: inactive
- Potency [17]: inactive
- Potency [19]: inactive
